Screens: PubChem BioAssay, The Scripps Research Institute Molecular Screening Center
An excerpt weighted towards active compounds, which were near 4.1% of everything screened.
hcDAF12 agonist: activates DAF-12 receptor from parasite H. contortus; HEK293 hcDAF-12 lit1-tk-luc reporter, luminescence; 0% DMSO, 100% Δ7-dafachronic acid; activation, % at 6.8 µM; actives 1.4% (n = 370,000); AID 652067;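 active = activation above the mean of all tested compounds plus 3 SD, cut at about 5.5% in these data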;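 also: 100% = response to 3 µM Δ7-dafachronic acid high control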
ssDAF12 agonist: S. stercoralis DAF-12 activation, primary screen; HEK293 ssDAF-12/GRIP1 lit1-tk-luc reporter, luminescence; % of 3 µM dafachronic acid response; activation, % at 6.8 µM; actives 1% (n = 370,000);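 active = activation above the mean over all tested compounds plus 3 SD, cut at about 0.9% in these data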;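 also: 0% = DMSO-only wells and 100% = 3 µM delta7-dafachronic acid wells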
DAX1 inh-1: inhibits human nuclear receptor DAX1. actives 0.99% (n = 340,000). inhibition, % at 6.75 µM. AID 504766. HEK293 Gal4-DAX1 luciferase reporter, luminescence;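 active = inhibition above the mean over all tested compounds plus 3 SD, cut at about 4.2% in these data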;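 also: 0% = DAX1-transfected cells with DMSO and 100% = empty-vector control cells with DMSO; inhibition shows as a rise in luminescence from relieved DAX1 repression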
Target sequence (P51843 207-470 limits assumed): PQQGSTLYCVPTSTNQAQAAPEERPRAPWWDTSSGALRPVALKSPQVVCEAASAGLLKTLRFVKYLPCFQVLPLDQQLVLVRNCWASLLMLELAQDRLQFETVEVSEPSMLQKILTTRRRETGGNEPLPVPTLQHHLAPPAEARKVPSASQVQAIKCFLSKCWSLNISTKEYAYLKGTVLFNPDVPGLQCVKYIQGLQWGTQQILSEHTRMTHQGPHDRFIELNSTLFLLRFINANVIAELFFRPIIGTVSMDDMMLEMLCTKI
hgDAF-12 ag: activates the H. glycines DAF-12 receptor ligand-binding domain; HEK293 GAL4-hgDAF12 UAS-luciferase reporter, agonist luminescence; normalized to butyrate control; activation, % at 6.8 µM; actives 1.8% (n = 370,000);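 active = activation above a cutoff set at the mean of all screened compounds plus 3 SD, cut at about 10% in these data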;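 also: 0% = DMSO wells and 100% = sodium butyrate wells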
DAX1 inh-2: blocks DAX1 repression of SF-1 activated StAR promoter; inhibition, % at 6.8 µM; actives 1.1% (n = 370,000); HEK293T StAR-luciferase reporter, SF-1/DAX-1 repression relief;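 active = inhibition above the mean over all tested compounds plus 3 SD, cut at about 3.6% in these data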;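 also: 0% = DAX-1 cells with DMSO and 100% = cells lacking DAX-1 with DMSO; higher inhibition means more luminescence from relief of DAX-1 repression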
Active calls of the source: *.

What do the screens show for `COc1ccccc1N1CCN(CCOc2c(OC)cccc2OC)CC1`?
hcDAF12 agonist: -1.0; ssDAF12 agonist: -1.4; DAX1 inh-1: 4.6*; hgDAF-12 ag: -2.7; DAX1 inh-2: -0.1

How did Fc1ccc(-c2nnc(NC3=NCCCCC3)o2)cc1 do in these assays?
hcDAF12 agonist: 1.9; ssDAF12 agonist: -1.7; DAX1 inh-1: -3.7; hgDAF-12 ag: -3.5; DAX1 inh-2: -0.5

Results for CN(CCO)c1cccc2c1S(=O)(=O)N(Cc1cn(Cc3cccc(F)c3)nn1)Cc1ccccc1O2 ?
hcDAF12 agonist: -3.0; ssDAF12 agonist: -1.0; hgDAF-12 ag: -0.6; DAX1 inh-2: -0.4

How did COc1ccc(N(CC(=O)Nc2cc([N+](=O)[O-])ccc2C)S(C)(=O)=O)cc1OC do in these assays?
hcDAF12 agonist: -0.3; ssDAF12 agonist: 1.3*; DAX1 inh-1: -0.4; hgDAF-12 ag: -0.3; DAX1 inh-2: -0.8

How did COc1ccc(-c2nnc3ccc(SCC(=O)Nc4nc5ccccc5s4)nn23)cc1OC do in these assays?
hcDAF12 agonist: -0.1; ssDAF12 agonist: -1.2; DAX1 inh-1: -0.2; hgDAF-12 ag: 11.1*; DAX1 inh-2: -0.8

What do the screens show for `CCN(CC)c1ccc2cc(C(C)=O)c(=O)oc2c1`?
hcDAF12 agonist: -1.7; ssDAF12 agonist: -1.2; DAX1 inh-1: -0.6; hgDAF-12 ag: 1.5; DAX1 inh-2: 0.0

Results for Cc1nc2ccccc2c2oc(C(=O)NCCN3CCN(C)CC3)cc12 ?
hcDAF12 agonist: -0.4; ssDAF12 agonist: -1.5; DAX1 inh-1: 2.5; hgDAF-12 ag: 12.4*; DAX1 inh-2: 0.2

What do the screens show for `CCCCN1CC[C@@H](C)Oc2cc(Br)ccc2S1(=O)=O`?
hcDAF12 agonist: 1.1; ssDAF12 agonist: -1.2; hgDAF-12 ag: -2.4; DAX1 inh-2: -1.4

How did Cc1ccc(-n2ncc3c(=O)n(CC(=O)N(C)C)cnc32)cc1C do in these assays?
hcDAF12 agonist: 0.9; ssDAF12 agonist: 0.1; DAX1 inh-1: 0.8; hgDAF-12 ag: 4.4; DAX1 inh-2: 0.1

Results for COc1cc2c(c(OC)c1OC)-c1ccc(NC(=O)c3ccc(F)cc3)c(=O)cc1[C@@H](NC(C)=O)CC2 ?
hcDAF12 agonist: 1.1; ssDAF12 agonist: -0.2; DAX1 inh-1: -0.6; hgDAF-12 ag: -1.5; DAX1 inh-2: -0.4

What do the screens show for `COc1ccc(NC(=O)c2c(Cl)nc3ccccn23)cc1`?
hcDAF12 agonist: -0.6; ssDAF12 agonist: -1.5; DAX1 inh-1: -0.9; hgDAF-12 ag: 1.1; DAX1 inh-2: 0.7

Results for CC1=C(C(=O)N(C)C)CC(CC(=O)NC2CCCC2)C(=O)N1CCC1=CCCCC1 (stereo not drawn) ?
hcDAF12 agonist: 2.8; ssDAF12 agonist: -0.1; DAX1 inh-1: 2.6; hgDAF-12 ag: 11.6*; DAX1 inh-2: 3.6

What do the screens show for `CCCS(=O)(=O)NC(=O)C1(C)CCCN(C(=O)c2ccc(C(F)(F)F)cc2)C1` (stereo not drawn)?
hcDAF12 agonist: 1.1; ssDAF12 agonist: -0.5; hgDAF-12 ag: -3.7; DAX1 inh-2: 0.4

How did COC(=O)c1sccc1NC(=O)Nc1ccc(Cl)c(Cl)c1 do in these assays?
hcDAF12 agonist: 4.4; ssDAF12 agonist: -0.2; DAX1 inh-1: 3.9; hgDAF-12 ag: 11.0*; DAX1 inh-2: 1.1

What do the screens show for `O=C(Nc1ccccc1)SC1CCCCC1`?
hcDAF12 agonist: 3.0; ssDAF12 agonist: 0.0; DAX1 inh-1: 2.3; hgDAF-12 ag: 12.4*; DAX1 inh-2: 0.9

Results for Cn1c(CN2CCCC2)nc2cc(NC(=O)c3cccs3)ccc21 ?
hcDAF12 agonist: -2.0; ssDAF12 agonist: 0.5; DAX1 inh-1: -0.5; hgDAF-12 ag: 3.7; DAX1 inh-2: 1.1

How did CC1=CC(O)(c2ccccn2)P(=O)(c2ccccc2)C=C1C (stereo not drawn) do in these assays?
hcDAF12 agonist: -0.4; ssDAF12 agonist: -0.2; hgDAF-12 ag: -3.2; DAX1 inh-2: 0.4

How did Cc1ccccc1NC(=O)N1CCCC(c2nc(-c3ccc(C(C)C)cc3)no2)C1 (stereo not drawn) do in these assays?
hcDAF12 agonist: 4.9; ssDAF12 agonist: -0.3; DAX1 inh-1: -3.5; hgDAF-12 ag: 10.5*; DAX1 inh-2: 0.3

Results for Cc1ccccc1-c1cc(=O)c2ccccc2o1 ?
hcDAF12 agonist: -2.7; ssDAF12 agonist: -1.5; DAX1 inh-1: 0.8; hgDAF-12 ag: 0.6; DAX1 inh-2: -0.2

Results for CCN(CC(=O)NCc1cccs1)C(=O)c1ccc(-c2ccccc2F)o1 ?
hcDAF12 agonist: -0.5; ssDAF12 agonist: -0.8; DAX1 inh-1: 0.3; hgDAF-12 ag: 1.8; DAX1 inh-2: 0.2

What do the screens show for `COc1ccc(NC(=O)NC2CCCCCCC2)cc1OC`?
hcDAF12 agonist: 1.2; ssDAF12 agonist: -0.7; DAX1 inh-1: 0.3; hgDAF-12 ag: 0.5; DAX1 inh-2: 4.4*

How did CCCc1nnc(SCC(=O)N(CC)CC)n1CC1CCCO1 (stereo not drawn) do in these assays?
hcDAF12 agonist: 0.2; ssDAF12 agonist: -1.2; DAX1 inh-1: 5.5*; hgDAF-12 ag: -2.1; DAX1 inh-2: 0.4

What do the screens show for `Cc1c(Cl)cccc1NC(=O)Cn1cc(C(F)(F)F)cc(Cl)c1=O`?
hcDAF12 agonist: 4.2; ssDAF12 agonist: -1.6; DAX1 inh-1: -1.1; hgDAF-12 ag: -2.8; DAX1 inh-2: -0.8

What do the screens show for `CC1CCCCC1NC(=O)C1CCN(S(=O)(=O)c2ccc3c(c2)CCC(=O)N3)CC1` (stereo not drawn)?
hcDAF12 agonist: 1.0; ssDAF12 agonist: -1.7; DAX1 inh-1: 5.1*; hgDAF-12 ag: -2.6; DAX1 inh-2: 0.1

How did COc1cc(CO)ccc1OCc1ccc(Cl)nc1 do in these assays?
hcDAF12 agonist: 2.8; ssDAF12 agonist: 1.3*; DAX1 inh-1: 3.7; hgDAF-12 ag: 11.3*; DAX1 inh-2: 0.4

Results for CCCC(C)NC(=O)COC(=O)c1cccc(NS(C)(=O)=O)c1 (stereo not drawn) ?
hcDAF12 agonist: -0.8; ssDAF12 agonist: -0.4; DAX1 inh-1: 4.6*; hgDAF-12 ag: 1.9; DAX1 inh-2: -0.4

What do the screens show for `Cc1cccc(N2CCN(C(=O)C3CCN(c4ncnc5c4nc4n5CCCCC4)CC3)CC2C)c1` (stereo not drawn)?
hcDAF12 agonist: -5.0; ssDAF12 agonist: -2.4; DAX1 inh-1: -1.9; hgDAF-12 ag: -10.2; DAX1 inh-2: -1.4

What do the screens show for `CC(=O)N1CCN2C(=O)C1CCCC(=O)c1cc(C3CCCCC3)ccc12` (stereo not drawn)?
hcDAF12 agonist: -1.0; ssDAF12 agonist: -0.5; DAX1 inh-1: 4.3*; hgDAF-12 ag: 2.4; DAX1 inh-2: 0.7

Results for CC1Oc2ccccc2N(CC(=O)N2CCCCCC2)C1=O (stereo not drawn) ?
hcDAF12 agonist: 3.9; ssDAF12 agonist: -0.8; DAX1 inh-1: -0.5; hgDAF-12 ag: -2.6; DAX1 inh-2: -0.1

What do the screens show for `COc1ccc(-c2cc(CS(=O)(=O)c3ccccc3)on2)cc1`?
hcDAF12 agonist: 1.4; ssDAF12 agonist: -0.5; DAX1 inh-1: 4.5*; hgDAF-12 ag: 13.2*; DAX1 inh-2: 3.4

What do the screens show for `O=c1cc(-c2ccccc2)oc2ccc(Cl)cc12`?
hcDAF12 agonist: 3.4; ssDAF12 agonist: -1.1; DAX1 inh-1: 3.0; hgDAF-12 ag: 8.5; DAX1 inh-2: 3.9*
